The text below walks through data of paper PMC4336329 (PLoS ONE, 2015).

The whole screen tested about 310,000 compounds, of which about 14,000 (4.5%) showed an effect of 50% or more. The effect is printed as a negative number. Only a selection was taken, and strong results are over-represented in it overall.
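Note: peak tail current of the secondary pulse compared with the same well before compound.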

Chain of human ether-à-go-go-related gene (hERG) potassium channel (Q12809 whole entry, looked up): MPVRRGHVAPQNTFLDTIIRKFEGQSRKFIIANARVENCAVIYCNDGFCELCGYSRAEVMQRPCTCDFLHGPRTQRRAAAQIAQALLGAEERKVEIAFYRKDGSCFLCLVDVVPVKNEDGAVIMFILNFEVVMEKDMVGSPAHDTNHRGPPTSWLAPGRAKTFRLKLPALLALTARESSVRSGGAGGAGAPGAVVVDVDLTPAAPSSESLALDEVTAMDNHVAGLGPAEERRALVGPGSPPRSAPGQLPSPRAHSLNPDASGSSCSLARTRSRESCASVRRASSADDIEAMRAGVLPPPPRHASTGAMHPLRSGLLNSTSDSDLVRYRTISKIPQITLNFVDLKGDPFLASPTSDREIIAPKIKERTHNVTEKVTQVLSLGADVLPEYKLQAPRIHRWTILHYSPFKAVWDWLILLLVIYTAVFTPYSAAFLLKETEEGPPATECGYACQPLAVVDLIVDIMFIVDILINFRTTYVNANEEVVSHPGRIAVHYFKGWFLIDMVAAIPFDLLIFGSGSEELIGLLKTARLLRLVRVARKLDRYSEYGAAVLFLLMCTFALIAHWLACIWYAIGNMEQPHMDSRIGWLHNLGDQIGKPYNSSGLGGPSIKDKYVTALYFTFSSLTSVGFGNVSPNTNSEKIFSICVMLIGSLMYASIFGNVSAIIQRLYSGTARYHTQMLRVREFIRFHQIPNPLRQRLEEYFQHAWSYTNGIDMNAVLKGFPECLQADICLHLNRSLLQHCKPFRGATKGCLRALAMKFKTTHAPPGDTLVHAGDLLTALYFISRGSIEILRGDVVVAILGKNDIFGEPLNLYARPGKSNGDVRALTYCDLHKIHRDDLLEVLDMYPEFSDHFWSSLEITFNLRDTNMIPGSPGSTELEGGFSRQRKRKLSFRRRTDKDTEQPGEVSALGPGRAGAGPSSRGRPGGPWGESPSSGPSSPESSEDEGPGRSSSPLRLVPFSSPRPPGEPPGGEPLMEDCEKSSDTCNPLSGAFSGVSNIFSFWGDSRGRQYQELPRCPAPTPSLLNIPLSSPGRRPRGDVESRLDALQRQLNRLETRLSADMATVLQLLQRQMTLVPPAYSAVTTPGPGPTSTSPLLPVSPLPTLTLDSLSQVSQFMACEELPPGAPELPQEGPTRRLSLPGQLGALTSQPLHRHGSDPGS

The experiment addresses human ether-à-go-go-related gene (hERG) potassium channel (human, UniProt Q12809). Briefly: primary screen, population patch clamp on CHO cells stably expressing hERG; higher = less effect of the substance.
Consider `O=S(=O)(Nc1c(F)cccc1F)c1ccc2c(c1)OCCO2`, for which the “hERG current change (%, negative = inhibition) at 10uM” value was 9.82%. Consider `C#CCOCCOCCOCCNc1nc(N2CCN(C(=O)[C@H](CCC(=O)O)n3cc(C(N)[C@H](C)CC)nn3)CC2)nc(N2CCN(C(=O)[C@H](Cc3ccc(O)cc3)n3cc(C(N)[C@H](C)CC)nn3)CC2)n1.Cl` (some centres unmarked), for which the “hERG current change (%, negative = inhibition) at 10uM” value was 7.62%. As for `CCOC(=O)c1c(NC(=O)CCS(=O)(=O)c2ccccc2)sc2c1CCN(C)C2.Cl`, the “hERG current change (%, negative = inhibition) at 10uM” value was -52.5%. With `C/C(=N\O)c1ccc2c(c1)OCCO2` the figure was 14.3%. Under `CC(=O)Nc1ccc(SC[C@H](Cc2ccccc2)N2CCN(CCc3ccccc3)CCC2=O)cc1` stands -55.9%; under `Cc1ccccc1OCC(=O)N(Cc1nc(-c2ccccc2)no1)C(C)C`, -15%; under `CCC1CCCCN1C(=O)c1cccc(S(=O)(=O)Nc2cc(C(F)(F)F)ccc2Cl)c1` (centres unmarked), 2.59%. With `CC(C)(C)NCC(O)COc1cccc2[nH]c(=O)[nH]c12.Cl` (centres unmarked) the figure was 7.11%; with `COc1ccc(C2/C(=C(\O)c3ccc4c(c3)OCCO4)C(=O)C(=O)N2Cc2ccco2)c(OC)c1` (centres unmarked), -9.64%; with `CCOc1ccc2[nH]c(C)c(CN3CCCCC3)c(=O)c2c1`, -13.1%.

For `O=C(c1ccc(-n2cncn2)c([N+](=O)[O-])c1)N1CCN(S(=O)(=O)c2ccccc2F)CC1`, the “hERG current change (%, negative = inhibition) at 10uM” value is reported as -45.1%. As for `COc1cccc(C(=O)NCC(=O)N/N=C/c2cn[nH]c2-c2ccccc2)c1`, the “hERG current change (%, negative = inhibition) at 10uM” value is -4.6%. With `CCCCn1c(SCC(=O)OCC)nc2c1c(=O)[nH]c(=O)n2C` the figure was -41.9%. With `Cc1ccc(-c2nc(N)sc2C)cc1`, the “hERG current change (%, negative = inhibition) at 10uM” value came to -16.9%.

In the case of `CN1CCN(C(=S)NC(=O)c2ccccc2Br)CC1`, the “hERG current change (%, negative = inhibition) at 10uM” value is recorded as 11.2%. Take `CC(=O)c1cccc(NC(=O)/C(=C\c2ccco2)NC(=O)c2cccs2)c1`: the “hERG current change (%, negative = inhibition) at 10uM” value is given as -9.8%. Under `C[C@]12CCC(OC(=O)CCC(=O)O)CC1=CCC1C2CC[C@]2(C)C(=O)CCC12` (some centres unmarked) stands 11.5%; under `CCn1cc(C(=O)NCc2ccccc2OC)c(=O)c2ccc(C)nc21`, 17.6%; under `Cc1ccc(S(=O)(=O)N(CC(O)CN2CCCCC2)c2cccc([N+](=O)[O-])c2)cc1` (centres unmarked), -78.8%. Under `Cc1ccc(C)c(NC(=O)C(c2ccccc2)N2CCOCC2)c1` (centres unmarked) stands -10.6%; under `CCOC(=O)C1(Cc2ccc(Cl)cc2)CCN(C(=O)C2=NNC(=O)CC2)CC1`, -69.6%; under `COc1ccc(CNC(=O)c2cc(-c3cccs3)on2)cc1`, -2.38%. With `CCOC(=O)N1CCN(c2nc(-c3ccc(Cl)cc3)cs2)CC1` the figure was -8.2%.

Take `Cc1ccc(C)c(S(=O)(=O)NC(C)C(=O)Nc2ccc(-c3nc4ccccc4s3)cc2)c1` (centres unmarked): the “hERG current change (%, negative = inhibition) at 10uM” value is 2.9%. For the compound `CCCCNC(=O)CCC(=O)N1CCN(C(c2ccccc2)c2ccccc2)CC1.Cl`, the “hERG current change (%, negative = inhibition) at 10uM” value is -7.34%. With `CC(NC(=O)C1CCC(CNC(=O)[C@@H]2Cc3ccccc3CN2)CC1)c1ccccc1` (some centres unmarked) the figure was -4.23%; with `CC(C)CCNC(=O)C1CCN(S(=O)(=O)c2ccc3c(c2)CC(C)N3C(=O)C2CCC2)CC1` (centres unmarked), -12.7%; with `CC1CC(C)(C)NC(=S)N1CC(=O)NCc1ccc(F)cc1` (centres unmarked), 0.792%. With `CN1C(=O)C(=Cc2cc([N+](=O)[O-])ccc2N2CCCCC2)C(=O)N(C)C1=O`, the “hERG current change (%, negative = inhibition) at 10uM” value is reported as 19.3%. Under `COc1ccc(-c2nc3ccc([N+](=O)[O-])cc3[nH]2)cc1` stands 13.5%; under `O=C(NCCCCc1ccccc1)C12CN(Cc3ccccc3)CC1C(c1ccc([N+](=O)[O-])cc1)=NO2` (centres unmarked), 5.9%. With `COc1ccc(N2CCN(C(=O)CCSCc3ccccc3F)CC2)cc1` the figure was -28.1%. With `Cc1c(OCC(=O)NCCN2CCOCC2)ccc2c1oc(=O)c1ccccc12` the figure was -59.6%; with `Cc1cc(C)cc(NC(=O)C(NCCN2CCOCC2)c2ccccc2)c1.O=C(O)C(=O)O` (centres unmarked), -7.91%; with `CCN(CC)CCOC(=O)c1cccc(Cl)c1.Cl`, -32.4%.

For `COc1cc(OC)c(OC)cc1CN(C)CCc1ccccn1.O=C(O)C(=O)O`, the “hERG current change (%, negative = inhibition) at 10uM” value came to -11.2%. Under `COc1ccc(Cc2nc3c4c(ncn3n2)Oc2c(ccc3ccccc23)C4c2ccc(OC)c(OC)c2)cc1` (centres unmarked) stands 14.7%. With `CC(=O)N1CCN(c2nc(C)nc3sc4c(c23)CCC(C)C4)CC1` (centres unmarked) the figure was -19.3%; with `CCOC(=O)COc1ccc(S(=O)(=O)N2CCN(c3ccc(OC)cc3)CC2)cc1`, 0.759%.

Take `O=S(=O)(c1ccc(OCC(O)CN2CCN(c3ccccc3O)CC2)cc1)N1CCOCC1` (centres unmarked): the “hERG current change (%, negative = inhibition) at 10uM” value is -6.91%.

With `CCOC(=O)C1CCN(S(=O)(=O)c2cccc(-c3csc(C)n3)c2)CC1`, the “hERG current change (%, negative = inhibition) at 10uM” value is given as -53.5%. Under `O=C(c1ccccc1)c1ccc(OC(=O)N2CCCC2)cc1` stands -11%.

`CCOC(=O)N1CCN(S(=O)(=O)c2ccc(Br)s2)CC1`: the “hERG current change (%, negative = inhibition) at 10uM” value was found to be -9.22%. Under `Cc1ccc(C)n1-c1ccc(-c2nnco2)cc1` stands 8.42%; under `COc1ccccc1/C=C1\SC(=S)N(CCC(=O)NCCc2ccc(O)cc2)C1=O`, 15.1%. With `O=[N+]([O-])c1ccc(N2CCN(c3ccccc3)CC2)nc1` the figure was 4.96%; with `COc1ccccc1N1CCN(CC(O)COc2ccc3c(c2)CCC3)CC1.Cl` (centres unmarked), -74.2%; with `COc1ccc(C2C(C(=O)c3cccs3)=C(O)C(=O)N2Cc2cccnc2)cc1OC` (centres unmarked), 5.03%. With `Cc1ccc(C(=O)Nc2cc(C(C)C)c(O)c(C(C)C)c2)cc1` the figure was -4.12%; with `CC(=O)Nc1ccc(NC(=O)C(C)Sc2nnc(C3CC3)n2-c2ccccc2)cc1` (centres unmarked), 8.37%; with `O=C(CNC(=O)c1ccc(Cl)cc1)c1ccccc1`, -9.6%.

For `CN(C(=O)c1ccc(OC2CCN(Cc3ccccn3)CC2)cc1)C1CCCCC1`, the “hERG current change (%, negative = inhibition) at 10uM” value is -9.82%. With `Cc1ccc(Cn2ccc(NC(=O)c3cc(-c4ccc(Br)cc4)on3)n2)cc1` the figure was 22.6%; with `COC(=O)c1cc(C(=O)N2CCN(c3cccc(C)c3C)CC2)cc([N+](=O)[O-])c1`, -39.6%. With `O=C(Cc1cccs1)N/N=C/C=C/c1ccccc1[N+](=O)[O-]` the figure was -0.125%; with `CCCCN(CC)Cc1ccc(CNC(=O)Nc2ccc(Cl)cc2)o1`, -61.9%. With `CCCN1CCC(=O)N([C@H](COc2ccccc2)CC(C)C)CC1` the figure was -81.9%; with `C=C(C)Cn1c(C2CC(=O)N(c3ccccc3F)C2)nc2ccccc21` (centres unmarked), -27%. Turning to `O=C(CCN1C(=O)C2C3C=CC(C3)C2C1=O)N1CCN(c2cccc(Cl)c2)CC1` (centres unmarked), the “hERG current change (%, negative = inhibition) at 10uM” value is given as -38.4%.
